# Source: ChEMBL document CHEMBL3988442, “University of Dundee, Small-Polar-MMV Screening Library” (2021)
# Screen size: about 48,000 compounds; about 13,000 (27%) showed an effect of 50% or more. The list shows a part of the results.
# System: Wolbachia pipientis
# Assay: Anti-Wolbachia Cell-Based Screen
# Format: functional
# Set-up: scale not given: in the data most compounds retested in dose-response had high values
# Details: 5 µM
row,SMILES,Percent Effect
1,c1coc(-c2nc(CN3CCn4c(nnc4C4CC4)C3)cs2)c1,21.52%
2,Cc1cccn2cc(CN3CCCC(O)C3)nc12 (centres undefined),-5.177%
3,Cc1cccc(N(CCC(N)=O)CC(=O)Nc2ccccc2)c1,2.508%
4,COCCN1CCC2(CCC(=O)N2Cc2csc(C)n2)CC1.O=C(O)C(F)(F)F.O=C(O)C(F)(F)F,99.3%
5,CC(=O)N1CCC2(CC1)CN(C(=O)C1CC1)c1ccc(F)cc12,-23.77%
6,Cc1cc(CN(C)C(=O)CNS(=O)(=O)c2cccs2)no1,-1.596%
7,CN1C(=O)COc2ccc(C(=O)Cn3cnc4ccccc4c3=O)cc21,102.3%
8,COc1cc(F)c(C(C)NC(=O)c2cccnc2C)cc1OC (centres undefined),-13.32%
9,CC(=O)N1CCC(c2nccnc2Oc2ccccc2)CC1,-11.76%
10,Cn1c2c(ccc1=O)CC(NC(=O)c1ccsc1)CC2 (centres undefined),116.4%
11,CCc1ccc(C(=O)N2CCCC(c3noc(CC)n3)C2)o1 (centres undefined),3.526%
12,COc1ccc(CN2CCCn3cnc(COCC4CC4)c3C2)cc1.O=C(O)C(F)(F)F,-1.756%
13,O=S(=O)(NCCCN1CC=CC1)c1cncc(Cl)c1,-17.29%
14,CCOC(=O)c1sc2ccsc2c1CNC(=O)CC,11.82%
15,CN(Cc1ccccn1)C(C(=O)O)c1ccc2c(c1)OCO2 (centres undefined),99.57%
16,CCn1nc(C)c2ccn(CC(=O)NC3CCCC3)c(=O)c21,-1.508%
17,Cc1ccc(S(=O)(=O)NCc2cccc(C(=O)N3CCCC3)c2)cc1F,110.6%
18,C[C@H]1C(=O)NC[C@H]2CN(Cc3cccc(F)c3)C[C@H]21.O=C(O)C(F)(F)F,100.1%
19,CCC(CNC(=O)c1nc(=O)[nH][nH]1)Oc1cccc(F)c1 (centres undefined),12.08%
20,COCC(=O)N1CCC2(CC1)CCN(Cc1ccccn1)C2=O.O=C(O)C(F)(F)F,-18.96%
21,CCS(=O)(=O)N1CCC(c2nccn2Cc2ccncc2)CC1,17.72%
22,CC1(C)Cc2c(cnn2-c2ccccc2)C(NC2CCSCC2)C1 (centres undefined),2.86%
23,CCc1nccn1C1CCCN(C(=O)c2cnc3onc(C)c3c2)C1 (centres undefined),-19.2%
24,Cc1nnc(CN(C)C(=O)C(CC(C)C)N2CCCCC2=O)n1C (centres undefined),-1.247%
25,Cc1cnn(CC2CCCN2CC(=O)N(C)CCC#N)c1 (centres undefined),-15.64%
26,CCc1cnc(N2C[C@H]3C[C@H](C(=O)NC)[C@@H](C2)O3)nc1,2.577%
27,CC(=O)Nc1ccc(S(=O)(=O)NC(=O)CCC2CCCO2)cc1 (centres undefined),-4.56%
28,CC(C)c1cc(C(=O)NCCc2nc3c(s2)CCC3)n(C)n1,118.8%
29,CNCC[C@H]1CC(C)(C)Oc2ccc(OC)cc21,108.6%
